The values that follow come from PubChem BioAssay (EPA / NIEHS).

Experiment [1] concerns the target human RAR-related Orphan Receptor gamma (RORg), RORC (gene 6097) (UniProt P51449). Description: ATG_RORg_TRANS: Attagene TRANS-FACTORIAL HepG2 Assay for human RAR-related Orphan Receptor gamma (RORg) (AID 2283011). Summed up:
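Chimeric RORg-Gal4 transactivation in transfected HepG2; 24 h exposure; RT-PCR/capillary electrophoresis readout of reporter mRNA, DMSO baseline.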

Experiment [2] deals with Retinoic acid receptor RXR-alpha (Homo sapiens) (UniProt P19793). Description: ATG_RXRa_TRANS: Attagene TRANS-FACTORIAL HepG2 Assay for human Retinoid X Receptor alpha (RXRa) (AID 2283012). Summed up:
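Measures exogenous chimeric NR-GAL4 activity in transfected HepG2 liver cells after 24 h of dosing. Induced reporter mRNA was detected by RT-PCR with capillary electrophoresis, and gain of signal was analysed against DMSO.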

Experiment [3] concerns the target Peroxisome proliferator-activated receptor gamma (Homo sapiens) (UniProt P37231). Description: ATG_PPARg_TRANS: Attagene TRANS-FACTORIAL HepG2 Assay for human Peroxisome Proliferator-activated Receptor-gamma (PPARg) (AID 2283007). Summed up: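 Twenty-four hours after chemical dosing of transiently transfected HepG2 cells, isolated RNA was converted to cDNA, reporter sequences amplified and 6-FAM-labelled, then HpaI-digested and analysed by capillary electrophoresis. Signal increase against DMSO was fitted.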

For experiment [4], the target named is human Retinoid X Receptor beta (RXRb), RXRB (gene 6257) (UniProt P28702). Put plainly: ATG_RXRb_TRANS: Attagene TRANS-FACTORIAL HepG2 Assay for human Retinoid X Receptor beta (RXRb) (AID 2283013). Summed up:
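Chimeric receptor-Gal4 activity was assessed in transiently transfected human HepG2 cells after 24 h exposure. Transcripts from GAL4-UAS reporters were quantified by fluorescent RT-PCR and capillary electrophoresis, with DMSO as negative control and baseline.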

Experiment [5] addresses Nuclear receptor subfamily 1 group I member 2 (Homo sapiens) (UniProt O75469). Put plainly: ATG_PXR_TRANS: Attagene TRANS-FACTORIAL HepG2 Assay for human Pregnane X Receptor (PXR) (AID 2283008). Summed up:
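Trans-factorial format: exogenous NR-Gal4 fusion activity, not endogenous factor, in transfected human HepG2 liver cells. After 24 h dosing, RNA isolated, reverse-transcribed, amplified and resolved by capillary electrophoresis; induction scored versus DMSO.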

The target of experiment [6] is human RAR-related Orphan Receptor beta (RORb), RORB (gene 6096) (UniProt Q92753). Description: ATG_RORb_TRANS: Attagene TRANS-FACTORIAL HepG2 Assay for human RAR-related Orphan Receptor beta (RORb) (AID 2283010). Summed up:
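Transfect HepG2 with multiple GAL4-UAS reporter transcription units; dose chemicals for 24 h; isolate RNA, reverse-transcribe and PCR-amplify reporter sequences; label, digest and resolve fragments by capillary electrophoresis; fit increases relative to DMSO.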

In experiment [7] the target is human Vitamin D Receptor (VDR), VDR (gene 7421) (UniProt P11473). Put plainly: ATG_VDR_TRANS: Attagene TRANS-FACTORIAL HepG2 Assay for human Vitamin D Receptor (VDR) (AID 2283022). In outline:
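Multiplexed TRANS reporter in HepG2; 24 h treatment; reporter mRNA by RT-PCR plus capillary electrophoresis; upregulation scored relative to DMSO.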

Experiment [8] addresses human Thyroid Receptor alpha (THRa1), THRA (gene 7067) (UniProt P10827). Put plainly: ATG_THRa1_TRANS: Attagene TRANS-FACTORIAL HepG2 Assay for human Thyroid Receptor alpha (THRa1) (AID 2283014). Summed up: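 Measured here is mRNA from a GAL4-UAS reporter in transfected HepG2 cells carrying a Gal4-fused receptor, 24 h post-dose. DMSO served as negative control and baseline.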

Experiment [9] has as its target human Retinoic Acid Receptor gamma (RARg), RARG (gene 5916) (UniProt P13631). Description: ATG_RARg_TRANS: Attagene TRANS-FACTORIAL HepG2 Assay for human Retinoic Acid Receptor gamma (RARg) (AID 2283009). Summed up:
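TRANS format measured activity of exogenous NR-GAL4 fusion (RARg) in transfected HepG2 liver cells after 24 h dosing. Induced reporter RNA was detected by RT-PCR/capillary electrophoresis fluorescence, analysed in the positive direction against DMSO.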

Inconclusive results are not listed. Activity calls are given as the source filed them. The calls were made as follows: active = hit-call score of the fitted dose curve at least 0.9, where 1 is the maximum; inconclusive = response in the unintended direction; inactive = score below 0.9.

Chain of Retinoic acid receptor RXR-alpha (Homo sapiens) (P19793 whole entry, looked up, the tested form may be a part): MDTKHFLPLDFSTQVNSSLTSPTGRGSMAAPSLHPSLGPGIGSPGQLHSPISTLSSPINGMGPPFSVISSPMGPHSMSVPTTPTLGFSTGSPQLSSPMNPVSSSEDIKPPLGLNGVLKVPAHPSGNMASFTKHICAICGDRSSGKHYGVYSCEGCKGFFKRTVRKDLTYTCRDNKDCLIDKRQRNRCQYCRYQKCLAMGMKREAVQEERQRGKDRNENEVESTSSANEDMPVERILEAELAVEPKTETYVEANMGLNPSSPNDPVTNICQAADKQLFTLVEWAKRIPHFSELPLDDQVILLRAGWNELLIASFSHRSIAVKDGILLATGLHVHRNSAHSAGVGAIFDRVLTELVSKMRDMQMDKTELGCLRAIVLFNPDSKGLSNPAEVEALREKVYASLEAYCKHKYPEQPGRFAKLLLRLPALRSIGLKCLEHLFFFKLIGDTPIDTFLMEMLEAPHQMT
Chain of human RAR-related Orphan Receptor beta (RORb), RORB (gene 6096) (Q92753 whole entry, looked up, the tested form may be a part): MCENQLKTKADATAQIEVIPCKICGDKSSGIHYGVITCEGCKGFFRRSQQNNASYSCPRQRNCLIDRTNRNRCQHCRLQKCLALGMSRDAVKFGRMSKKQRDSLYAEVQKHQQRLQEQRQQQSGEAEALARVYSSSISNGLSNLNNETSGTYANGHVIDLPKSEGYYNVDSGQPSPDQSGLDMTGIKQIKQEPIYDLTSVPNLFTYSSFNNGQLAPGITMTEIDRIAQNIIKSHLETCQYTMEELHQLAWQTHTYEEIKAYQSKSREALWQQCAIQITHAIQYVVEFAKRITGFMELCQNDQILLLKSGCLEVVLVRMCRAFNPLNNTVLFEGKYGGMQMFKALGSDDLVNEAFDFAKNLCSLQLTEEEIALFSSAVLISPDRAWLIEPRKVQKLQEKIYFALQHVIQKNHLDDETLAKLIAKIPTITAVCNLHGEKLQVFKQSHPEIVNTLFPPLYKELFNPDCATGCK
Chain of human Retinoid X Receptor beta (RXRb), RXRB (gene 6257) (P28702 whole entry, looked up, the tested form may be a part): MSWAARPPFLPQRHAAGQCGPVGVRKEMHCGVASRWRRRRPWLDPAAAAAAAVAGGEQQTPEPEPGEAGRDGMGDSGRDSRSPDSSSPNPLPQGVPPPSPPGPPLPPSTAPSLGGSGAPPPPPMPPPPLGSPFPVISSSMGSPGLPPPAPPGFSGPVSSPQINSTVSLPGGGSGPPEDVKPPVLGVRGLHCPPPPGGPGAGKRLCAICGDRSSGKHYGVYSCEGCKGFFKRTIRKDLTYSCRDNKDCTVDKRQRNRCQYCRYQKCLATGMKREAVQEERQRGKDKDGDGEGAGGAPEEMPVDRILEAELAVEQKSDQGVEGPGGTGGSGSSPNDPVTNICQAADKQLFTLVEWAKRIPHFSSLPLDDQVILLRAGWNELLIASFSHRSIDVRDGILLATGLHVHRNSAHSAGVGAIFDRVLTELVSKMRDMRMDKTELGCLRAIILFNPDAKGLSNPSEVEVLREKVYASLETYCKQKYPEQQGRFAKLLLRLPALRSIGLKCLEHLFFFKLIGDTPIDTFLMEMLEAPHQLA
Chain of human Vitamin D Receptor (VDR), VDR (gene 7421) (P11473 whole entry, looked up): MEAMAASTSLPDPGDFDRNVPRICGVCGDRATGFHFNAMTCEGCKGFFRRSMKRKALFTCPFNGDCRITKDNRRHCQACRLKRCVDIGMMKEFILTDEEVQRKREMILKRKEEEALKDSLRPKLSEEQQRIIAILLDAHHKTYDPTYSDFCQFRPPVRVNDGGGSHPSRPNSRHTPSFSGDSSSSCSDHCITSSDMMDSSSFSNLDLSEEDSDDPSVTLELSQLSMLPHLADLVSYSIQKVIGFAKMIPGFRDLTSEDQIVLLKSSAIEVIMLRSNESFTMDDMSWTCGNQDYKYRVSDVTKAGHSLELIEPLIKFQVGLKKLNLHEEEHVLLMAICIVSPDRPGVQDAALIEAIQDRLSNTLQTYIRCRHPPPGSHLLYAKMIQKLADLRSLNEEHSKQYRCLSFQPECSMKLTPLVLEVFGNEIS
Chain of human RAR-related Orphan Receptor gamma (RORg), RORC (gene 6097) (P51449 whole entry, looked up, the tested form may be a part): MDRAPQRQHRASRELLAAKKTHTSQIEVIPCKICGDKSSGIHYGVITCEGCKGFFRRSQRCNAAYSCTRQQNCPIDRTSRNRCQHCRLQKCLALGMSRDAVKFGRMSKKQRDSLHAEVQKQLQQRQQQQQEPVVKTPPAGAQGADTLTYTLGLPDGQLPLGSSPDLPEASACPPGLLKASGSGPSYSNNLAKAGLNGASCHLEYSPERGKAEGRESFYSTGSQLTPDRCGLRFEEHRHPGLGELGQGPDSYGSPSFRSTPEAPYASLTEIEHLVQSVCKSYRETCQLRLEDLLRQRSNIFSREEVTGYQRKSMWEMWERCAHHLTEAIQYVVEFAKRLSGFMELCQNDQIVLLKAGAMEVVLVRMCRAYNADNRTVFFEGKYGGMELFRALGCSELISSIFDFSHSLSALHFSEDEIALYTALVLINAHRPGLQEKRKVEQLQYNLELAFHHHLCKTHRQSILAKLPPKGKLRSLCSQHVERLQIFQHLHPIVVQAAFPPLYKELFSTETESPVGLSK
Chain of human Thyroid Receptor alpha (THRa1), THRA (gene 7067) (P10827 whole entry, looked up, the tested form may be a part): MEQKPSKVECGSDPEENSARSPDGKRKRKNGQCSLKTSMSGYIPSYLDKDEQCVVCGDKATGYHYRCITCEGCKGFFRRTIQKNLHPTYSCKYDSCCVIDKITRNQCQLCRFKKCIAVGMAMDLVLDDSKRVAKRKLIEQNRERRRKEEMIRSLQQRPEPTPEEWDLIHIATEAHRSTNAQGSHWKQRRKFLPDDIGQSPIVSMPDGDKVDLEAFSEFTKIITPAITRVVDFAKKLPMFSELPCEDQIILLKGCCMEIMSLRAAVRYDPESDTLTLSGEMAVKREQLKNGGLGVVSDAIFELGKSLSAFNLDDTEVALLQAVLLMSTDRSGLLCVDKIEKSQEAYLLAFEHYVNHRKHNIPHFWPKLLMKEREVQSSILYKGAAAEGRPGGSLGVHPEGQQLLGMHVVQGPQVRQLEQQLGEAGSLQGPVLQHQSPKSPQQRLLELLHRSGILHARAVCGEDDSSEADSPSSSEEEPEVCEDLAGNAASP
Chain of Nuclear receptor subfamily 1 group I member 2 (Homo sapiens) (O75469 whole entry, looked up, the tested form may be a part): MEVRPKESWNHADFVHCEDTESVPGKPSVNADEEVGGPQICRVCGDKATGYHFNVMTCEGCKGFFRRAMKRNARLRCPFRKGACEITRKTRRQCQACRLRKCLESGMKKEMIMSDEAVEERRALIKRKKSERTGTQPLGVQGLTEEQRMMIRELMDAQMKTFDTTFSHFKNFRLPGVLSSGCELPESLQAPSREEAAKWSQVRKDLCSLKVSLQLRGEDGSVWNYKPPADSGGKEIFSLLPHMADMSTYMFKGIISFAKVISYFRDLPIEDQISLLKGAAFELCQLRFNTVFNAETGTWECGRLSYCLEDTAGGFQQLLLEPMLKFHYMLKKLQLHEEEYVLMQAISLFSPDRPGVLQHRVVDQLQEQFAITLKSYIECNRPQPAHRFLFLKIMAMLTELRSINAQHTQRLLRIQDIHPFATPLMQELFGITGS
Chain of Peroxisome proliferator-activated receptor gamma (Homo sapiens) (P37231 whole entry, looked up): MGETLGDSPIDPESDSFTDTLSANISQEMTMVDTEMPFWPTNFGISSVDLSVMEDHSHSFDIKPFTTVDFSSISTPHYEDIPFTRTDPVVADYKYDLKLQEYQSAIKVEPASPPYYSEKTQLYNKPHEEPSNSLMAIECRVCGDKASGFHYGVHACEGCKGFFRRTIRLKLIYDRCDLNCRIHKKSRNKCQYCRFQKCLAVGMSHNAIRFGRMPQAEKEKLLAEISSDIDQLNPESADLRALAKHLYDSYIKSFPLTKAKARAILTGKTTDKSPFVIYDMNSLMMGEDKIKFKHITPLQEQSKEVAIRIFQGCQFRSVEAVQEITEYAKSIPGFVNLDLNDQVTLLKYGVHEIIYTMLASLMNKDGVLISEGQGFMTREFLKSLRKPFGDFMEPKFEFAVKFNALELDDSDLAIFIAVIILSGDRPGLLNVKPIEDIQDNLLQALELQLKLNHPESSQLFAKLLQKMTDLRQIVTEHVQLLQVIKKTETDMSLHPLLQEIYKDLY
Chain of human Retinoic Acid Receptor gamma (RARg), RARG (gene 5916) (P13631 whole entry, looked up, the tested form may be a part): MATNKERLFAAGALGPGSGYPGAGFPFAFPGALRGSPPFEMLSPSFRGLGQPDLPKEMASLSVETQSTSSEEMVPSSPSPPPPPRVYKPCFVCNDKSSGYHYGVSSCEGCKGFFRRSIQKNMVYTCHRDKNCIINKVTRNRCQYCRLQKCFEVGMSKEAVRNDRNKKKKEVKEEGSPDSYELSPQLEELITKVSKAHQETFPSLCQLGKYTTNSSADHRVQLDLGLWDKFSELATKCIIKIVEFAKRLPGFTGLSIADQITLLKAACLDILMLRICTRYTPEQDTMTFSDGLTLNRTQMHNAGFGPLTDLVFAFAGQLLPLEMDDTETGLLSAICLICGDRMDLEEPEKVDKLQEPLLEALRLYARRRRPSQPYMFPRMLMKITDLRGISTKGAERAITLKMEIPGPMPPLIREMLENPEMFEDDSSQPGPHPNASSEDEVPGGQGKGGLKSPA

With `O=C(NCO)NCO`, the call in experiment [1] and in [2] was inactive.
Regarding `C=CCc1ccc(OC)cc1`, the call in experiment [3], in experiment [1], in experiment [2] and in [4] was inactive.
In general, AC50 refers to the midpoint of the concentration-response curve, whichever way the signal moves. `CCCCP(CCCC)CCCC`: the AC50 in experiment [5] is 7210 nM (active). The call in experiment [6] and in experiment [7] was inactive.
Consider `CCC1(c2ccc(N)cc2)CCC(=O)NC1=O` (centres undefined), for which the outcome in [5], in experiment [1], in experiment [2] and in experiment [7] was inactive.
For the compound `CCC(=O)c1ccccc1`, the result in [3], in [6], in experiment [2], in [8] and in experiment [7] was inactive.
For `COS(=O)(=O)c1ccc(C)cc1`, the call in [5], in [6], in [1], in [2], in experiment [4] and in [8] was inactive. Also, the call in [7] was inactive.
Consider `CNC`, for which the call in [6] and in [4] was inactive.
As for `COc1ccc(C=O)cc1OC`, the compound was called inactive in [3], in experiment [6], in experiment [1], in [2] and in experiment [8].
Turning to `O=C1CCCN1`, the compound was classed as inactive in [3], in experiment [1] and in experiment [2].
`N#Cc1ccccn1`: in experiment [6], the compound was classed as inactive.
Turning to `C=CC#N`, the compound was classed as inactive in [3], in experiment [8] and in experiment [7].
Consider `Nc1cccc(Cl)c1`, for which the result in experiment [6], in experiment [4], in [8] and in experiment [7] was inactive.
For the compound `N#CN=C(N)N`, the result in [5] and in experiment [7] was inactive.
Turning to `CCCCOCCOC(C)=O`, the outcome in experiment [5], in [2], in experiment [4] and in [7] was inactive.
On to `C[C@H]1O[C@@H](O[C@H]2[C@@H](O)C[C@H](O[C@H]3[C@@H](O)C[C@H](O[C@H]4CC[C@@]5(C)[C@H](CC[C@@H]6[C@@H]5CC[C@]5(C)[C@@H](C7=CC(=O)OC7)CC[C@]65O)C4)O[C@@H]3C)O[C@@H]2C)C[C@H](O)[C@@H]1O`, for which the call in [6], in [2], in experiment [8] and in [7] was inactive.
Consider `COP(=O)(OC)O/C(=C\Cl)c1cc(Cl)c(Cl)cc1Cl`, for which the AC50 is 862 nM (active) in experiment [5] and 25700 nM (active) in experiment [4]. Moreover, the result in [2] and in experiment [8] was inactive.
Regarding `O=CC=O`, the compound was classed as inactive in [3], in experiment [6], in [1] and in [8].
For the compound `Clc1ccc(C2(Cn3cncn3)CC(Br)CO2)c(Cl)c1` (centres undefined), the AC50 in experiment [5] was 762 nM (active). In addition, the compound was called inactive in experiment [7].
As to `CCC[CH2][Sn]([Cl])([Cl])[Cl]`, the result in [5], in experiment [6] and in experiment [8] was inactive.
`N#CCCO`: the result in [9], in [6] and in experiment [1] was inactive.
Regarding `ClCc1cccnc1`, the call in experiment [5], in experiment [6], in experiment [4], in experiment [8] and in [7] was inactive.
On to `CC1CN1P(=O)(N1CC1C)N1CC1C` (centres undefined), for which the outcome in [5], in experiment [1], in [2], in experiment [4] and in [7] was inactive.
Take `COc1ccc(C=O)cc1`: the call in experiment [3], in experiment [6], in experiment [1], in experiment [2] and in [7] was inactive.
Take `Cc1cc(=O)[nH]o1`: the compound was called inactive in experiment [5], in [6] and in experiment [4].
`Cl/C=C\C[N+]12CN3CN(CN(C3)C1)C2`: the compound was called inactive in experiment [6] and in experiment [2].
For the compound `Cc1ccc(N)cc1Cl`, the compound was called inactive in experiment [3], in [5], in experiment [2], in experiment [8] and in [7].
Consider `CC1(C)CCC(Cc2ccc(Cl)cc2)C1(O)Cn1cncn1` (centres undefined), for which the AC50 in experiment [5] is 1840 nM (active). Moreover, the call in experiment [2], in experiment [8] and in experiment [7] was inactive.
As to `CN(CCCC(=O)c1cccnc1)N=O`, the compound was classed as inactive in experiment [5], in experiment [6], in [1], in [2], in [4] and in [8]. For the same compound, the call in experiment [7] was inactive.
Regarding `COP(=O)(OC)OC`, the compound was called inactive in experiment [5], in experiment [6], in experiment [1], in experiment [8] and in [7].
Regarding `NNC(=S)NN`, the outcome in experiment [3], in experiment [4] and in [8] was inactive.
Consider `CCN(CC)C(=O)Cl`, for which the compound was called inactive in experiment [5], in [6] and in experiment [4].
As for `Cl/C=C/Cl`, the compound was classed as inactive in experiment [6] and in [4].
With `CCc1ccccc1C`, the call in experiment [5], in [1], in experiment [4], in experiment [8] and in [7] was inactive.
On to `Clc1nc(Cl)nc(Cl)n1`, for which the compound was called inactive in experiment [3], in [8] and in experiment [7].
On to `C[C@H]1CCCC(=O)CCC/C=C/c2cc(O)cc(O)c2C(=O)O1`, for which the call in experiment [3] was inactive. Besides, the values for the AC50 in experiment [5] and in [4] were 407 nM (active) and 9820 nM (active), respectively.
